Where “and” joins values, the source holds several entries; their conditions need not be identical. Identical values can stand only once. Calls of active or inactive are those of the source.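 How the source made its calls, unless noted: active means thallium flux through the channel raised or lowered by more than 3 SD from vehicle-only wells, actives on both sides; inactive means the rest.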
Legend:
[1] = P. berghei load reduction in hepatocytes – cell-based, HepG2, luciferase luminescence, HepG2 viability, primary screen (AID 624349; in the data active means parasite load remaining mostly below about 12%, no sharp cut-off; inactive means mostly above about 10%;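 further: 100% = mean of DMSO negative control wells on the same plate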); conditions: P. berghei liver stage in HepG2, luciferase luminescence, concentration not given here; parasite load remaining: stronger effect = lower value; viability: measured here: HepG2 viability without parasites
[2] = signal quenchers or enhancers, Cy5 substrate/SSB – biochemical, NIH Clinical Collection, E. coli SSB, artefact control for HCV NS3 helicase inhibitor project (AID 743268; call rule not given here); conditions: Cy5-oligo bound E. coli SSB, fluorescence interference
[3] = system: Hepatitis C virus NS3 helicase; test: blockers of NS3h binding to DNA – biochemical, fluorescence polarization, NIH Clinical Collection, primary screen (AID 743270; call rule not given here); conditions: NS3 helicase binding to Cy5-dT15 DNA, stronger effect = higher value, concentration not given here
[4] = biological target: Single-stranded DNA-binding protein (Escherichia coli (strain K12)) (UniProt P0AGE0); test: SSB-ssDNA binding inhibitors – biochemical, fluorescence polarization, NIH Clinical Collection, counter-screen for HCV NS3 helicase inhibitor project (AID 743271; in the data active means inhibition above about 28%); conditions: E. coli SSB-DNA binding, stronger effect = higher value, concentration not given here
[5] = compounds distorting NS3 helicase fluorescence signal – biochemical, NIH Clinical Collection, artefact control for HCV NS3 helicase inhibitor project (AID 743272; call rule not given here;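 further: HCV NS3 helicase with a Cy5 labelled single stranded DNA probe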); conditions: fluorescence interference counterscreen, HCV NS3 helicase assay; stronger effect = lower value
[6] = biological target: 6-phosphogluconate dehydrogenase, decarboxylating (Homo sapiens) (UniProt P52209); test: inhibition of human phosphogluconate dehydrogenase – biochemical, recombinant enzyme, NADPH absorbance, primary screen (AID 1159550;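 active means at least 20% inhibition of 6-phosphogluconate dehydrogenase activity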); conditions: recombinant 6PGD, NADPH absorbance 341 nm; at 10 µM; stronger effect = higher value
[7] = modulation of C. elegans fzo-1 (AID 1259413; call rule not given here;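 further: fzo-1 mutant C. elegans worms in liquid wells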); conditions: C. elegans fzo-1 modulator screen, mean read-out; stronger effect = higher value
[8] = viability loss with induced miR-34 in A549 – imaging, A549 dox-inducible miR-34, nuclei and caspase counts, primary screen (AID 1347080;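 active means compounds whose cell count with miR-34 switched on is under 0.7 times the count with it off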); conditions: A549 miR-34 inducible, Hoechst nuclei count, 48 h
[9] = biological target: Mitogen-activated protein kinase 7 (Homo sapiens) (UniProt Q13164); test: Gal4-ERK5 driven luciferase induction – cell-based, HTS, primary screen (AID 1508626;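 active means luciferase signal above three times the same-plate solvent-only control wells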;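 further: luciferase driven by Gal4-ERK5 fusion binding five Gal4 sites before minimal TATA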); conditions: HeLa Gal4-ERK5 transactivation, 18 h, at 5 µM, stronger effect = higher value
F380Y = test: BK channel mutant inhibitors and activators – cell-based, U2OS BacMam, thallium flux, beta subunits, selectivity assay, profiling panel (AID 1259406); conditions: U2OS BacMam BK variants, at 30 µM;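 further: initial slope of Thallos dye fluorescence rise after thallium is added; log ratio against the mean of 0.3% DMSO vehicle wells on the same plate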
F380Y/beta1 = test: as above; conditions: U2OS BacMam BK variants, at 30 µM
F380Y/beta2Delta = test: as above; conditions: U2OS BacMam BK variants, at 30 µM
F380Y/beta4 = test: as above; conditions: U2OS BacMam BK variants, at 30 µM
[10] = biological target: Calcium-activated potassium channel subunit alpha-1 (Homo sapiens) + Leucine-rich repeat-containing protein 26 (Homo sapiens) (UniProt Q12791+Q2I0M4); test: as above; conditions: U2OS BacMam BK variants, F380Y/Slo1WT/gamma1, at 30 µM
R275C = test: as above; conditions: U2OS BacMam BK variants, at 30 µM
R275C/beta1 = test: as above; conditions: U2OS BacMam BK variants, at 30 µM
R275C/beta2Delta = test: as above; conditions: U2OS BacMam BK variants, at 30 µM
[11] = EMT-state selective cytotoxicity in co-culture – imaging, PC-3E GFP, TEM4-18 mCherry, primary screen (AID 1345086;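 active means compounds killing one labelled cell type while sparing the other, by normalised counts and ratio limits, not self-fluorescent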;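 on all read-outs here: cells exposed to compound for 72 h before imaging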;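 on red/green cell ratio (normalised): normalised mesenchymal count divided by normalised epithelial count so high means epithelial killing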); conditions: PC-3E GFP / TEM4-18 mCherry co-culture, imaging cell counts, at 1 µM; for red/green cell ratio (normalised): actives lie on both sides, counts scaled to control wells, 1 = unselective
[12] = drug combination growth inhibition, ovarian cancer – cell-based, oncology-focused library, rucaparib conditional, profiling panel (AID 1508598;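 active means normalized viability below 100% at a tested concentration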); conditions: patient-derived ovarian cancer cells, CellTiter-Glo viability, 144 h, stronger effect = lower value
[13] = MELAS cybrid and Rieske KO viability enhancers – cell-based, MELAS cybrids, Rieske KO mouse fibroblasts, CellTiter-Glo, primary screen (AID 1508586;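 active means mean z-score across replicates of 1.96 or higher in either the MELAS or the Rieske mutant cell line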;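 further: z relative to plate mean and SD of compound and empty wells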); conditions: low glucose
[14] = stronger effect = lower value, cell number ratio, induced over uninduced
[15] = measured here: relative caspase fold change +Dox/-Dox
[16] = measured here: total cells with miR-34 induction, stronger effect = lower value
[17] = measured here: total cells without miR-34 induction
[18] = measured here: epithelial PC-3E GFP cell survival
[19] = measured here: mesenchymal TEM4-18 mCherry cell survival
[20] = MELAS cybrid survival, CellTiter-Glo 48 h, stronger effect = higher value
[21] = Rieske KO mouse fibroblast survival, CellTiter-Glo 72 h

Calcium-activated potassium channel subunit alpha-1 (Homo sapiens) + Leucine-rich repeat-containing protein 26 (Homo sapiens), sequence (Q2I0M4 whole entry, looked up, one chain of several): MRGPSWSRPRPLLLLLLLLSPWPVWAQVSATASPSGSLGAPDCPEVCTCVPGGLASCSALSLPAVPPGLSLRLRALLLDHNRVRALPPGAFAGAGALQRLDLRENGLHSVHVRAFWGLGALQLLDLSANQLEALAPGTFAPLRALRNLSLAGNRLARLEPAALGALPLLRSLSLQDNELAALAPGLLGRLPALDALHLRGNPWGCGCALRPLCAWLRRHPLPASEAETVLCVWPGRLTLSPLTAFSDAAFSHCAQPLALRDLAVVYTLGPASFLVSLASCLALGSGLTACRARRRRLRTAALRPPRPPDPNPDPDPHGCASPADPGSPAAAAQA
6-phosphogluconate dehydrogenase, decarboxylating (Homo sapiens), sequence (P52209 whole entry, looked up): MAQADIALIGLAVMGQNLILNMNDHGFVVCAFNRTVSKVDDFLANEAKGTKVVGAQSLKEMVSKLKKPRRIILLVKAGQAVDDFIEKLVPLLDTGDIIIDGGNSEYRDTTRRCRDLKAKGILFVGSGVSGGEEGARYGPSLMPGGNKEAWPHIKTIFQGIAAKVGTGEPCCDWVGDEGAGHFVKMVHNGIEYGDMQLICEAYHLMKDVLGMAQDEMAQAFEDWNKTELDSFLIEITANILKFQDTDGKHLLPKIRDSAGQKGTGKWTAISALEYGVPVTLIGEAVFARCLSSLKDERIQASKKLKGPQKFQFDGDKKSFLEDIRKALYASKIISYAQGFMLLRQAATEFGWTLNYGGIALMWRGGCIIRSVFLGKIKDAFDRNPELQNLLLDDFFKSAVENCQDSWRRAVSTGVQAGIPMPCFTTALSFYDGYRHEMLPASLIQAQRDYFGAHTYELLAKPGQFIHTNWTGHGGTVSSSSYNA
Mitogen-activated protein kinase 7 (Homo sapiens), sequence (Q13164 whole entry, looked up, the tested form may be a part): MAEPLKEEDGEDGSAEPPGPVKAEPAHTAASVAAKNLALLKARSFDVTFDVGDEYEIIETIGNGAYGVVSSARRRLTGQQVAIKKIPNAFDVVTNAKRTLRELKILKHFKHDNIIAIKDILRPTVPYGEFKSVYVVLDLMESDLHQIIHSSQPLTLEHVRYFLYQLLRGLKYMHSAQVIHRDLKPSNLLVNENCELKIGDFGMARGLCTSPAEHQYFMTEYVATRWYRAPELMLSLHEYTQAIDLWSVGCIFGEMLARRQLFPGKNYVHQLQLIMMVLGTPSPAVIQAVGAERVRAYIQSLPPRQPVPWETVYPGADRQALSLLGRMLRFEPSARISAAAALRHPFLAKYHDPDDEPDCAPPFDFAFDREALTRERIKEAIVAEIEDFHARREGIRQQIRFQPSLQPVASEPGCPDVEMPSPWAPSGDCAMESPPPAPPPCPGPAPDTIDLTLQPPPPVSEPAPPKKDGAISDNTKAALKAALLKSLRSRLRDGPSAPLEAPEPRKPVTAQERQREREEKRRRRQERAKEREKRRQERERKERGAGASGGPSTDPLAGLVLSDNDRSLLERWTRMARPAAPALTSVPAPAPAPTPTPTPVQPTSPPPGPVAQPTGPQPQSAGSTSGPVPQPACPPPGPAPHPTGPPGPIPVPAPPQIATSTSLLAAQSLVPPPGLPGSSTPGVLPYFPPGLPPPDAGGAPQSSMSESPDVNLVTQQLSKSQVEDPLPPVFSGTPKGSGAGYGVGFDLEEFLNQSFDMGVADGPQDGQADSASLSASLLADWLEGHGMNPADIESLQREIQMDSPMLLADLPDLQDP

CC(=O)O[C@]1(C(C)=O)CC[C@H]2[C@@H]3C[C@H](C)C4=CC(=O)CC[C@]4(C)[C@H]3CC[C@@]21C
inactive: parasite load remaining [1] 22.6% | fluorescence ratio [2] 0.99 | inhibition [3] -0.45% | inhibition [4] -0.48% | fluorescence ratio [5] 0.97 | inhibition [6] 2.85% | mean signal [7] 251 | fold change [8, 14] 0.928 | luciferase signal [9] 68 AU | log fold change Tl+ flux (F380Y) -0.0294 | log fold change Tl+ flux (F380Y/beta1) 0.0192 | log fold change Tl+ flux (F380Y/beta2Delta) -0.0667 | log fold change Tl+ flux (F380Y/beta4) -0.000109 | log fold change Tl+ flux [10] -0.0359 | log fold change Tl+ flux (R275C) -0.0267 | log fold change Tl+ flux (R275C/beta1) 0.0157 | log fold change Tl+ flux (R275C/beta2Delta) 0.0115
1.75: fold change [8, 15]
8130: cell count [8, 17]
7550: cell count [8, 16]
77.3%: viability [1]

O=C(O[C@@H]1Cc2c(O)cc(O)cc2O[C@@H]1c1cc(O)c(O)c(O)c1)c1cc(O)c(O)c(O)c1
0.749: fold change [8, 15]
5870: cell count [8, 16]
0.79: normalised cell number [11, 18]
0.91: normalised cell number [11, 19]
inactive: parasite load remaining [1] 87.1% | inhibition [3] -3.56% | inhibition [6] 15.4% | mean signal [7] 222 | red/green cell ratio (normalised) [11] 1.15 | fold change [8, 14] 0.998 | viability ([12]; at 0.000305 µM, OCI-C5x cells, with rucaparib 10 µM, 100% = cells with rucaparib alone) 112% | viability ([12]; at 0.000305 µM, OCI-C5x cells, without rucaparib) 121% | viability ([12]; at 0.000305 µM, OCI-P5x cells, with rucaparib 20 µM, 100% = cells with rucaparib alone) 103% | viability ([12]; at 0.000305 µM, OCI-P5x cells, without rucaparib) 104% | viability ([12]; at 0.00122 µM, OCI-C5x cells, with rucaparib 10 µM, 100% = cells with rucaparib alone) 120% | viability ([12]; at 0.00122 µM, OCI-C5x cells, without rucaparib) 118% | viability ([12]; at 0.00488 µM, OCI-C5x cells, with rucaparib 10 µM, 100% = cells with rucaparib alone) 123% | viability ([12]; at 0.00488 µM, OCI-C5x cells, without rucaparib) 116% | viability ([12]; at 0.00488 µM, OCI-P5x cells, without rucaparib) 107% | viability ([12]; at 0.0195 µM, OCI-C5x cells, with rucaparib 10 µM, 100% = cells with rucaparib alone) 104% | viability ([12]; at 0.0195 µM, OCI-C5x cells, without rucaparib) 117% | viability ([12]; at 0.0195 µM, OCI-P5x cells, without rucaparib) 100% | viability ([12]; at 0.0781 µM, OCI-C5x cells, with rucaparib 10 µM, 100% = cells with rucaparib alone) 118% | viability ([12]; at 0.0781 µM, OCI-C5x cells, without rucaparib) 119% | viability ([12]; at 0.0781 µM, OCI-P5x cells, without rucaparib) 106% | viability ([12]; at 0.313 µM, OCI-C5x cells, with rucaparib 10 µM, 100% = cells with rucaparib alone) 109% | viability ([12]; at 0.313 µM, OCI-C5x cells, without rucaparib) 120% | viability ([12]; at 0.313 µM, OCI-P5x cells, without rucaparib) 110% | viability ([12]; at 1.25 µM, OCI-C5x cells, with rucaparib 10 µM, 100% = cells with rucaparib alone) 111% | viability ([12]; at 1.25 µM, OCI-C5x cells, without rucaparib) 108% | viability ([12]; at 1.25 µM, OCI-P5x cells, without rucaparib) 104% | viability ([12]; at 5 µM, OCI-C5x cells, with rucaparib 10 µM, 100% = cells with rucaparib alone) 117% | viability ([12]; at 5 µM, OCI-C5x cells, without rucaparib) 114% | luciferase signal [9] 48 AU
5880: cell count [8, 17]
76.9%: viability [1]
active: fluorescence ratio [2] 0.63 | inhibition [4] 32.2% | fluorescence ratio [5] 0.8 | viability ([12]; at 0.00122 µM, OCI-P5x cells, with rucaparib 20 µM, 100% = cells with rucaparib alone) 73.5% | viability ([12]; at 0.00122 µM, OCI-P5x cells, without rucaparib) 91% | viability ([12]; at 0.00488 µM, OCI-P5x cells, with rucaparib 20 µM, 100% = cells with rucaparib alone) 90.4% | viability ([12]; at 0.0195 µM, OCI-P5x cells, with rucaparib 20 µM, 100% = cells with rucaparib alone) 82.9% | viability ([12]; at 0.0781 µM, OCI-P5x cells, with rucaparib 20 µM, 100% = cells with rucaparib alone) 96.1% | viability ([12]; at 0.313 µM, OCI-P5x cells, with rucaparib 20 µM, 100% = cells with rucaparib alone) 94.4% | viability ([12]; at 1.25 µM, OCI-P5x cells, with rucaparib 20 µM, 100% = cells with rucaparib alone) 97.8% | viability ([12]; at 5 µM, OCI-P5x cells, with rucaparib 20 µM, 100% = cells with rucaparib alone) 89.7% | viability ([12]; at 5 µM, OCI-P5x cells, without rucaparib) 92.1%

C[C@H](CCC(=O)O)[C@H]1CC[C@H]2[C@@H]3[C@@H](O)C[C@@H]4C[C@H](O)CC[C@]4(C)[C@H]3CC[C@]12C
1.43 and 1.31: fold change [8, 15]
109% and 101%: viability [1]
10300 and 9880: cell count [8, 17]
active: log fold change Tl+ flux (R275C/beta1) 0.198 | log fold change Tl+ flux (R275C/beta2Delta) 0.142
inactive: parasite load remaining [1] 52.5% and 128% | fluorescence ratio [2] 0.99 | inhibition [3] -1.36% | inhibition [4] 1.81% | fluorescence ratio [5] 0.97 | inhibition [6] -17.2% | fold change [8, 14] 1 and 0.854 | z-score [13, 20] -0.323 | luciferase signal [9] 36 AU | log fold change Tl+ flux (F380Y) 0.0594 | log fold change Tl+ flux (F380Y/beta1) 0.0488 | log fold change Tl+ flux (F380Y/beta2Delta) 0.0428 | log fold change Tl+ flux (F380Y/beta4) 0.0547 | log fold change Tl+ flux [10] 0.00339 | log fold change Tl+ flux (R275C) 0.0817
10300 and 8440: cell count [8, 16]
-0.919: z-score [13, 21]

CC1(C)SC2C(NC(=O)COc3ccccc3)C(=O)N2C1C(=O)O (stereo unspecified)
11000: cell count [8, 16]
11100: cell count [8, 17]
active: fluorescence ratio [2] 0.71
1.37: fold change [8, 15]
inactive: parasite load remaining [1] 83.2% | inhibition [3] -3.18% | inhibition [4] -5.05% | fluorescence ratio [5] 1.01 | inhibition [6] 3.81% | mean signal [7] 260 | fold change [8, 14] 0.993 | log fold change Tl+ flux (F380Y) -0.00633 | log fold change Tl+ flux (F380Y/beta1) 0.027 | log fold change Tl+ flux (F380Y/beta2Delta) 0.0322 | log fold change Tl+ flux (F380Y/beta4) -0.00549 | log fold change Tl+ flux [10] -0.0109 | log fold change Tl+ flux (R275C) 0.00635 | log fold change Tl+ flux (R275C/beta1) 0.0123 | log fold change Tl+ flux (R275C/beta2Delta) -0.0109
94.2%: viability [1]

COc1cccc2c1CCC1CC(=O)CC[C@]21C (stereo partly specified)
1: normalised cell number [11, 18]
inactive: inhibition [6] -1.22% | red/green cell ratio (normalised) [11] 0.76
0.76: normalised cell number [11, 19]

O=C(O[C@@H]1Cc2c(O)cc(O)cc2O[C@@H]1c1cc(O)c(O)c(O)c1-c1c([C@H]2Oc3cc(O)cc(O)c3C[C@H]2OC(=O)c2cc(O)c(O)c(O)c2)cc(O)c(O)c1O)c1cc(O)c(O)c(O)c1
0.94: normalised cell number [11, 19]
0.89: normalised cell number [11, 18]
inactive: inhibition [6] -4.6% | red/green cell ratio (normalised) [11] 1.06

CCCCC(=O)O[C@H]1CC[C@H]2[C@@H]3CCc4cc(O)ccc4[C@H]3CC[C@]12C
-0.171: z-score [13, 21]
6090: cell count [8, 17]
6120: cell count [8, 16]
98.1%: viability [1]
2.83: fold change [8, 15]
inactive: parasite load remaining [1] 36.5% | fluorescence ratio [2] 1.02 | inhibition [3] 3.18% | inhibition [4] 4.1% | fluorescence ratio [5] 0.91 | inhibition [6] 6.29% | fold change [8, 14] 1 | z-score [13, 20] -1.02 | luciferase signal [9] 84 AU | log fold change Tl+ flux (F380Y) 0.0324 | log fold change Tl+ flux (F380Y/beta1) -0.0484 | log fold change Tl+ flux (F380Y/beta2Delta) 0.0462 | log fold change Tl+ flux (F380Y/beta4) 0.00293 | log fold change Tl+ flux [10] 0.00253 | log fold change Tl+ flux (R275C) 0.0329 | log fold change Tl+ flux (R275C/beta1) 0.0221 | log fold change Tl+ flux (R275C/beta2Delta) -0.00327
